Screening data deposited in PubChem by National Center for Advancing Translational Sciences (NCATS).
This is a sample that favours compounds with a hit; in the whole collection about 21% have one here.
IL-1B inflam inh: blocks inflammasome-driven IL-1 beta release; activity change, % at 57.5 µM; actives 4.7% (n = 360,000); THP-1 LPS/ATP IL-1B secretion, AlphaLISA, 16 h; active compounds read low; AID 743279; in the data active = activity change below about -50%; inconclusive = mostly about -30% to -49%; also: % is scaled to controls: 0 for no effect and ±100 for the full control effect
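THP-1 cells pretreated 1 hr with compounds (up to 57.5 uM final), then stimulated with LPS (250 ng/mL final) plus ATP (1.25 mM final); secreted IL-1B measured by AlphaLISA after 16 hr, decreased signal indicating inhibition.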
D3 ag: agonists of human D3 dopamine receptor. actives 0.58% (n = 410,000). D3R DiscoveRx beta-arrestin cells, luminescence, 90 min. max activation, %. P35462; in the data active = max activation above about 30%; also: 0% is about no effect
Target sequence (P35462 whole entry, looked up): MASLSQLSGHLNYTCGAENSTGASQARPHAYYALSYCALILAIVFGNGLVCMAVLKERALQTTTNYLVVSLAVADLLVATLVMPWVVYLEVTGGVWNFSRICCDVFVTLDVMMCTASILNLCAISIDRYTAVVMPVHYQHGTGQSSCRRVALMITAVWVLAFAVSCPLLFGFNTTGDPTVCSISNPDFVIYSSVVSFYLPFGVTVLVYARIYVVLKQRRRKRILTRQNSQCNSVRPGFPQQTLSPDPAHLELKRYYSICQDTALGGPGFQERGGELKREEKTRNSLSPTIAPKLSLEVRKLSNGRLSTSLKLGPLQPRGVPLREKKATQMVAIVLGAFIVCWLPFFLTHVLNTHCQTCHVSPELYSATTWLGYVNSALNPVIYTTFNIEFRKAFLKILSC
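Agonist mode: compounds and dopamine controls were applied to plated cells for 90 min at 37 degrees C after an overnight attachment at 1500 cells/well. Luminescent read-out followed 30 - 60 minutes at room temperature with DiscoveRx detection reagent.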
DRD3 antagonist: antagonists of human D3 dopamine receptor; D3R cells, DiscoveRx beta-arrestin luminescence, antagonist mode; active compounds read low; max response, negative = inhibition, %; actives 2.5% (n = 360,000); AID 652054; in the data active = max response below about -50%; inconclusive = no clear call, values can overlap the other calls; also: % is scaled to controls: 0 for no effect and ±100 for the full control effect
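Cells plated overnight at 1500 cells/well, then exposed to library compounds with dopamine controls for 90 minutes at 37 degrees C. DiscoveRx reagent added for 30–60 minutes at room temperature; luminescence read, quantitative HTS format.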
TDP1 cell CPT: DT40-hTDP1 cell growth loss with CPT | chicken DT40 Tdp1-/-;hTDP1 cells + 20 nM CPT, ATP luminescence, 48 h | Potency, µM (series often up to 46.2 µM), for inactives: at the highest dose activity change, negative = growth inhibition, hits mostly inhibitors | actives 12% (n = 420,000); also: potency is read from the fitted curve at half-maximal effect; % is scaled to controls: 0 for no effect and ±100 for the full control effect; nearly all actives have a fitted effect of over 55% in size
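Chicken DT40 Tdp1-/- cells complemented with human TDP1, 400 cells/well, exposed to compounds plus 20 nM camptothecin for at least 48 h at 37 C; viability read as ATP content by CellTiter-Glo luminescence.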
DT40 TDP1 no CPT: qHTS for Inhibitors of human tyrosyl-DNA phosphodiesterase 1 (TDP1): qHTS in cells in absence of CPT. DT40 Tdp1-/- hTDP1 cells, no CPT, ATP luminescence, 48 h. AID 686978, 2013. actives 15% (n = 420,000). Potency, µM (doses to about 46.2 µM), for inactives: at the top dose activity change, negative = growth inhibition, actives largely listed as inhibitors; also: potency is read from the fitted curve at half-maximal effect; % is scaled to controls: 0 for no effect and ±100 for the full control effect; nearly all actives have a fitted effect of over 55% in size
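Cells were dispensed at 400 per well, compounds added by pin tool, plates incubated ≥48 hr at 37 °C, then CellTiter-Glo added for 30 min at room temperature before luminescence reading. Line: DT40 Tdp1-/- complemented with hTDP1; camptothecin omitted.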
ClpP mod: qHTS Assay for Activators of ClpP. ATP-dependent Clp protease proteolytic subunit (Bacillus subtilis (strain 168)), P80244. Potency, µM (titrated, usually from 57.5 µM), without a hit: at the top dose activity change, negative = active. actives 1.9% (n = 340,000). purified B. subtilis ClpP, FRET peptide cleavage, 20 min; active = well fitted falling curve with a large enough effect; inconclusive = small, poorly fitted or top-dose-only effect; inactive = no such curve, though single readings can be large or run the other way; also: potency is read from the fitted curve at half-maximal effect; the source files actives as falling curves though it sought activators and does not explain the sign; nearly all actives have a fitted effect of over 65% in size
Target sequence (P80244 whole entry, looked up): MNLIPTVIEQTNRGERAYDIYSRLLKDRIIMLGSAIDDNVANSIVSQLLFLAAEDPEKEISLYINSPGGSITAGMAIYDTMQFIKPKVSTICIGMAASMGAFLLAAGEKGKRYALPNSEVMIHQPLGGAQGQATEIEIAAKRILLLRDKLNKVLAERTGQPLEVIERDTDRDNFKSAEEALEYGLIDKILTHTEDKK
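FRET quenching reversal measured ClpP activation: 10 microg/mL B. subtilis ClpP at pH 8 with the FRET-FV decapeptide, read at 430 nm after 320 nm excitation. The 20-min minus 0-min signal was scaled between DMSO/no-enzyme wells and ADEP (5.8 microM final).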
Starred values were filed as active, the others as inactive; ? = inconclusive; / = no result shown; ! = not active in a repeat; [ ] = another dose, or the depositor's remark. Unless noted, calls follow the shape of the dose curve; as a rule, active = well fitted inhibition curve with a large enough effect; inconclusive = small, poorly fitted or top-dose-only effect; inactive = flat fitted curve, though single readings scatter.

SMILES	IL-1B inflam inh	D3 ag	DRD3 antagonist	TDP1 cell CPT	DT40 TDP1 no CPT	ClpP mod
O=C(NC(=S)Nc1ccc(Oc2ccccc2)cc1)c1ccc(Cl)cc1	-54*	-17	-16	?	23µM*	-3%
CC1=C(/C=C/C(C)=C/C=C/C(C)=C/C(=O)O)C(C)(C)CCC1O (configuration not stated)	/	/	/	26µM*	21µM*	/
CCOc1cc(C(=O)Nc2cccc3cccnc23)cc(OCC)c1OCC	/	27	/	?	-102%	-11%
CC1CCCC(C)N1CC(O)COCc1ccccc1F (configuration not stated)	-1	-6	0	-6%	7%	-1%
CCc1ccc(NS(=O)(=O)c2ccc3[nH]cc(C(=O)NCCCOC(C)C)c(=O)c3c2)cc1	/	7	/	?	?	-5%
Cc1c(Cl)cccc1Nc1nn2c(=O)c3ccc(C(=O)N(C)Cc4ccccc4)cc3nc2s1	/	-12	/	?	?	47%
CCc1ccc2[nH]c(=O)c(CN(Cc3ccc(OC)cc3)Cc3nnnn3CCOC)cc2c1	?	-3	15	18µM*	?	-25%
COc1ccc(NC(=O)CS(=O)(=O)c2ccccc2Cl)cc1	14	8	2	7%	4%	/
CCOC(=O)N1CCN(c2nc3ccccn3c(=O)c2C=O)CC1	-25	-2	0	15µM*	?	-2%
Cc1cccc(NC2=C/C(=N/S(=O)(=O)c3cccs3)c3ccccc3C2=O)c1	-83*	-15	-93*	3.7µM*	3.3µM*	-1%
CC1(c2nc3ccccc3[nH]2)CCCC2=Nc3ccccc3CN21 (configuration not stated)	-14	-6	7	?	18µM*	-3%
Cc1[nH]c2ccccc2c1C(C[N+](=O)[O-])c1cccs1 (configuration not stated)	-96*	-6	-4	?	?	/
CN(C)CC/C=C1/c2cc(F)ccc2Sc2ccc(Cl)cc21	-51*	-14	-84*	?	18µM*	/
CCCS(=O)(=O)c1ncc(Cl)c(C(=O)Nc2sc3c(c2C(=O)NCC)CCCC3)n1	/	/	/	1µM*	0.79µM*	-4%
Cc1ccc(S(=O)(=O)Nc2cc3c(cc2NCc2ccccc2)n(C)c(=O)n3C)cc1	/	2	/	9.2µM*	16µM*	4%
CC(NC(=O)NC1CCCCC1)C(c1cccs1)N1CCN(Cc2ccccc2)CC1 (configuration not stated)	-9	-7	-14	?	?	0%
CC(=O)c1cccc(OCC(=O)N(C)CC(=O)NCc2ccco2)c1	0	-8	?	?	-20%	-1%
COCCNC(=O)C[C@@H]1C[C@H]2c3cc(NC(=O)Nc4ccc(F)cc4)ccc3O[C@H]2[C@H](CO)O1	3	-2	5	?	8.2µM*	0%
COc1c(O)ccc(/C=C(\C#N)c2nc3ccccc3[nH]2)c1[N+](=O)[O-]	16	-3	0	3%	?	-1%
Cc1cccc(CNC(=O)c2cnn(-c3ncc(C)c(-c4cccs4)n3)c2C2CC2)n1	/	/	/	-5%[9.04 µM]	-24%	/
CCC(=O)c1ccc(Oc2nc3c(c(=O)n(C)c(=O)n3C)n2CC)cc1	18	4	-19	?	?	/
Cc1cc(S(=O)(=O)N2CCOCC2)ccc1OCC(=O)Nc1ccc(F)cc1	-11	-10	-21	14%	-28%	13µM*
Fc1ccccc1C(NCCc1ccc(Cl)cc1)c1nnc(-c2ccccc2)o1 (configuration not stated)	/	-9	/	18µM*	?	?
Cc1cc(F)ccc1S(=O)(=O)N1CCCOC1CNC(=O)C(=O)NCc1cccnc1 (configuration not stated)	4	-1	-2	-3%	1%	-1%
CC1=C(/C=C/C(C)=C\C=C\C(C)=C\C(=O)O)C(C)(C)CCC1	/	/	/	-13%[4.12 µM]	26µM*!	/
SMILES	IL-1B inflam inh	D3 ag	DRD3 antagonist	TDP1 cell CPT	DT40 TDP1 no CPT	ClpP mod
C=CCNC(=O)/C(C#N)=C/c1ccccc1OCc1ccc(C(=O)OC)cc1	-3	-1	0	2.9µM*	7.3µM*	234%
O=c1c2ccccc2nc(COc2ccccc2)n1/N=C/c1ccc(O)cc1O	204	16	51	?	23µM*	10%
CCOCCCNC(=O)c1cc2c(-c3ccc(Cl)cc3)nn(C)c2s1	-17	3	7	?	?	4%
Cc1ccc(/C=C2\SC(=S)N(CCCC(=O)Nc3ccc(O)cc3)C2=O)cc1	20	-4	10	1%	-3%	/
CN1CCN(c2ccc(CNC(=O)C3(C)Cc4c(-c5ccc(C(N)=O)cc5)ccnc4O3)cc2)CC1 (configuration not stated)	-4	-13	?	-17%	-16%	-8%
CC1CCN(S(=O)(=O)c2cc(C(=O)N3CCN(c4cccc(Cl)c4)CC3)n(C)c2)CC1	/	-6	/	?	18µM*	-3%
Cc1c(Br)c([N+](=O)[O-])nn1C(C)C(=O)N1CCCc2ccccc21 (configuration not stated)	10	-2	17	?	16µM*	0%
CC(C)c1ccc(C2(C)NC(=O)N(C(C)C(=O)Nc3ccc(N4CCOCC4)cc3)C2=O)cc1 (configuration not stated)	7	9	0	15µM*	26µM*	/
COc1ccc(-c2cc3nc(NCc4ccc(NC(C)=O)cc4)n(C)c(=O)c3s2)cc1OC	4	3	27	0%	-1%	5%
COc1ccc(-c2cc(C(=O)NCc3cn(C)nc3C)c3ccccc3n2)cc1OC	-4	3	15	15µM*	?	-3%
CCc1ccc(CCC(=O)Nc2ccc(OC)cc2)o1	12	-4	-13	-14%	-25%	-3%
C[N+]1(C)CCC(=C(c2ccccc2)c2ccccc2)CC1	-15	-23	-28	?	-24%	1%
Cc1oc(-c2ccccc2)nc1CS(=O)CC(=O)N1CCc2ccccc2C1 (configuration not stated)	11	-1	-23	9.2µM*	26µM*	-5%
CC1CCN(S(=O)(=O)c2ccc3c(ccc(=O)n3CC(=O)Nc3cccc(F)c3)c2)CC1	/	-2	/	15µM*	13µM*	-3%
CC(=O)c1c(N2CCCC2)[nH]c(-c2ccccc2)nc1=S	-15	-5	5	?	?	1%
CCN(CC(=O)Nc1ccc(NC(C)=O)cc1)C(=O)c1ccc(C(=O)c2ccccc2)cc1	-3	-1	-13	4%	0%	-1%
CC(C)C[C@H](N)c1nnc(S(=O)(=O)Cc2cccc(F)c2)o1	?	-12	?	5.8µM*	5.8µM*	0%
